# From PubChem BioAssay AID504332 (National Center for Advancing Translational Sciences (NCATS), 2011)
# Out of some 350,000 compounds screened, about 31,000 (8.9%) were called active. Inconclusive results (about 15%) are left out. For the sample, actives were picked, then their nearest neighbours and some compounds at random. Where a structure was tested more than once in an assay, its records may differ in their call. Unmarked numbers belong to inactive results. The call rests on the fitted dose curve; in most records, active means well fitted inhibition curve with a large enough effect; inconclusive means small, poorly fitted or top-dose-only effect; inactive means no such curve, though single readings can be large or run the other way.
# Target: Histone-lysine N-methyltransferase EHMT2 (Homo sapiens) (UniProt Q96KQ7)
# Test: qHTS Assay for Inhibitors of Histone Lysine Methyltransferase G9a; further: nearly all actives have a fitted effect of over 75% in size
# Settings: G9a H3K9 monomethylation, AlphaScreen, 2 h; series mostly up to 59 µM; activity, negative = inhibition: at the top concentration
# Summary of the method: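 AlphaScreen read-out: biotin-H3K9 peptide (500 nM) methylation by 20 nM enzyme with 20 uM SAM, 2 h at room temperature after 15 min compound preincubation; anti-monomethyl H3K9 antibody plus donor/acceptor beads, 10 min dark.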
# On the % scale 0 is the no-effect control and ±100 the full control effect; potency means the concentration at half of the fitted maximal effect.
# Histone-lysine N-methyltransferase EHMT2 (Homo sapiens), sequence (Q96KQ7 913-1193 limits assumed): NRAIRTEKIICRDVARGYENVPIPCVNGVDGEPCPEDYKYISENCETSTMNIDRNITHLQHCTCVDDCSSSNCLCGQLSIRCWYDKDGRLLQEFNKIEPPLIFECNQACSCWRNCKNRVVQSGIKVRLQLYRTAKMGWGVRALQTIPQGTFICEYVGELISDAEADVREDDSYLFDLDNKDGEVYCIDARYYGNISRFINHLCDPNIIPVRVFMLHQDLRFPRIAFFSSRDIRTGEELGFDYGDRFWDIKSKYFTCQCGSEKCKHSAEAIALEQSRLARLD
SMILES,"activity, negative = inhibition",Potency
COc1ccc(COCC(O)CN2CCC(C(N)=O)CC2)cc1 (configuration not stated),3.3% [at 102 µM],
Cc1ccnc(SCC(N)=O)n1,-0.326% [at 102 µM],
O=C(CSc1ncnc2sccc12)N1CCN(C(=O)c2cccs2)CC1,14% [at 12.7 µM],
O=C(N[C@@H](Cc1ccccc1)C(=O)OCc1ccccc1)c1nc[nH]c1C(=O)NC1CCNCC1,-7.95% [at 2.33 µM],
Cc1c(NC(=S)NCc2ccc(F)cc2)cccc1[N+](=O)[O-],,39.8 µM (active)
COc1cccc(-c2nc(CS(=O)CC(=O)NCc3ccc(F)cc3)c(C)o2)c1 (configuration not stated),0.381% [at 102 µM],
COc1ccc(C)cc1S(=O)(=O)Nc1cc2c3c(c1)CCC(=O)N3CCC2,5.66% [at 102 µM],
CCSc1nc(O)c(C(c2cccc(OC)c2)c2c(O)nc(SCC)[nH]c2=O)c(=O)[nH]1,,70.8 µM (active)
Cc1ccccc1-c1n[nH]c(=S)n1C,,10 µM (active)
COCc1[nH][nH]c(=O)c1C=Nc1ccc(F)cc1F,,20 µM (active)
O=C(Nc1ccc(F)cc1F)c1ccc2c(=O)n3c(nc2c1)CCCCC3,-21.5%,
Cc1ccc(CC2(O)CCN(CCOc3ccc(O)cc3)CC2)cc1,31.1%,
C=CCn1c(SCC(=O)/C(C#N)=C(\C)N)nc2sc(C)c(C)c2c1=O,10.1%,
COc1cccc(CNC(=O)CSc2c3c(nc4cc(Cl)ccc24)CCCC3)c1,-2.82%,
Cc1cccc(C(C)C)c1NC(=O)COC(=O)C1CC(=O)N(Cc2ccccc2)C1 (configuration not stated),7.15% [at 0.501 µM],
O=C(Nc1ccccc1)N1CCC(C(=O)N2CCN(Cc3ccccc3)CC2)CC1,9.4% [at 12.7 µM],
Cc1ccccc1-c1nc(SCC(=O)N(C)c2ccccc2)c2c(=O)n(C)c(=O)n(C)c2n1,-0.81%,
CCOc1ccccc1NC(=O)c1ccc2c(c1)CCN2S(=O)(=O)c1ccc(C)cc1,4.28%,
CCc1ccccc1NC(=O)Cn1c(=O)n(CC2CCC(C(=O)NCCc3ccccc3)CC2)c(=O)c2ccccc21 (configuration not stated),-0.279%,
Cc1ccc(NC(=O)Nc2cc(-c3ccccc3)nn2C)cc1Cl,4.64% [at 102 µM],
CCOC(=O)CSc1nnc(CNc2nc(-c3ccccc3)cs2)n1C,2.05% [at 12.7 µM],
Cc1ccc(NC(=S)N(CCCN2CCC(C)CC2)Cc2ccco2)cc1,-33.9% [at 102 µM],

SMILES,"activity, negative = inhibition",Potency
COc1cccc(CC(=O)Nc2ccc(-c3csc(C)n3)cc2)c1,-3.28%,
CCOc1ccc(S(=O)(=O)NCCC(=O)NCC(C)(C)N2CCOCC2)cc1,14% [at 0.501 µM],
CC(=O)Nc1ccc(C(=O)Nc2nc(-c3cc(C)n(Cc4ccccc4)c3C)cs2)cc1,0.836%,
CC(C)OC(=O)c1c(NC(=O)c2ccco2)sc2c1CCCC2,-38.7%,
CCOc1ccc2oc(C(=O)N(CC)CC(=O)Nc3ccc(NC(C)=O)cc3)c(C)c2c1,-40.2% [at 12.7 µM],
CN(C)c1nc(=Nc2cccc(Cl)c2)ss1,,6.31 µM (active)
Cc1cccc(NC(=O)c2nc[nH]c2C(=O)NCC(=O)OCc2ccccc2)c1,18.7%,
CCCc1nc2c(C)cc(-c3nc4ccccc4n3C)cc2n1Cc1ccc(-c2ccccc2C(=O)O)cc1,-43.4% [at 2.33 µM],4.47 µM (active)
Cc1ccccc1-c1n[nH]c(=S)n1/N=C/c1ccc(-c2ccccc2Br)o1,,12.6 µM (active)
O=C1C(=O)N(CCN2CCOCC2)C(c2ccccn2)/C1=C(/O)c1ccc(Cl)cc1 (configuration not stated),,7.94 µM (active)
O=C(c1ccc2ccccc2n1)N1CCN(c2ccccc2Cl)CC1,,44.7 µM (active)
Cc1cccc(NC(=S)NCCc2ccc(F)cc2)c1C,8.37%,
COc1c(Cl)cc(Cl)cc1C(=O)Nc1cccc2cccnc12,56.1%,
O=S(=O)([N-]c1nc2ccccc2nc1-[n+]1ccc(Cc2ccccc2)cc1)c1ccc(Br)s1,,11.2 µM (active)
COc1c(Cl)cc(C(=O)N(Cc2ccccc2F)C2CCS(=O)(=O)C2)cc1Cl (configuration not stated),4.3%,
Cc1ccc(C(=O)OCC(=O)NCc2cc(C)c(O)c(C)c2)cc1S(=O)(=O)N1CCCCC1,5%,
Cc1ccccc1N1CCN(S(=O)(=O)c2ccc3ccccc3c2)CC1,14.6% [at 0.501 µM],
Cn1c(N)cc(-c2ccc(F)cc2)c(C#N)c1=O,6.89% [at 102 µM],
Cc1cccc(Cn2cnc3c(N)c(C)c(C)cc32)c1,,44.7 µM (active)
Cc1ccccc1S(=O)(=O)N1[C@@H](c2cccc(Cl)c2)C(C(=O)O)=CC[C@H]1c1ccc(Cl)cc1,-5.32% [at 2.33 µM],
COC(=O)[C@]1(C)CCC[C@@]2(C)C3CC[C@]4(OC(C)=O)C[C@@]3(CCC21)CC4=NO (some centres not stated),3.11% [at 0.501 µM],
CN(CC(=O)Nc1ccc(Cl)cc1)C(=O)CNC(=O)c1ccc2ccccc2c1,86.3% [at 102 µM],

SMILES,"activity, negative = inhibition",Potency
CS(=O)(=O)c1ccc(-c2nnc(NC(=O)c3ccc4c(c3)OCCO4)o2)cc1,44.7%,
CC(C)NC(=O)C1CCC(Cn2c(=O)c3sccc3n(Cc3ccc(F)cc3)c2=O)CC1 (configuration not stated),9.1%,
COc1ccccc1CNC(=O)COC(=O)c1sc(C)nc1C,11.2% [at 2.33 µM],
O=C(NNC(=O)C1CCC1)c1ccccc1,24.7% [at 12.7 µM],
Cc1cccc(NC(=S)Nc2ccc(Cl)c(Cl)c2)c1,2.94% [at 102 µM],
Cc1cccc(C(=O)NCc2nnc(SC(C)C(=O)Nc3nnc(C)s3)n2C)c1 (configuration not stated),-30.1% [at 102 µM],
COc1ccc(S(=O)(=O)NCC(c2ccc(N(C)C)cc2)N2CCc3ccccc32)cc1OC (configuration not stated),,14.1 µM (active)
O=C(Nc1nnc(C2=COCCO2)o1)c1ccc([N+](=O)[O-])s1,,44.7 µM (active)
COc1ccccc1N1CCN(C(=O)c2cc(=O)c3cc(C)cc(C)c3o2)CC1,-10.5% [at 2.33 µM],
Cn1c(=O)c2[nH]c(NCC3CCCO3)nc2n(-c2ccccc2)c1=O (configuration not stated),,8.91 µM (active)
CC(C)CC(N=C1NC(C)(C)Cc2ccccc21)C(=O)O (configuration not stated),12.6%,
O=c1c(-c2cccc(Cl)c2)c[nH]n1-c1ccccc1,3.35% [at 2.33 µM],
Cc1cc(C)cc(OCC(=O)NC(C)c2ccccc2)c1 (configuration not stated),,79.4 µM (active)
CCOc1cc(N2CCOCC2)c(OCC)cc1NC(=O)c1cc(C)nc2ccccc12,-23.5% [at 102 µM],
O=C(COc1ccccc1F)NNC(=O)c1ccc(N2CCCCC2)c([N+](=O)[O-])c1,-36.2%,
CCCCn1nc(C(=O)Nc2cccc(C(=O)NC3CC3)c2)c2ccccc2c1=O,5.39% [at 2.33 µM],
CCc1ccccc1NC(=O)CSc1nnc([C@@H](NC(=O)OC(C)(C)C)C(C)C)o1,10.1% [at 2.33 µM],
COc1cc(OC)cc(-c2c(-c3cccs3)c3cc(-c4ccc(OC)nc4)ccc3n2C)c1,0.323% [at 0.501 µM],
CCOc1ccccc1CNC(=O)c1ccc(-n2c(C)cc3c2CCC(C)C3)cc1 (configuration not stated),-15.9%,
CC(=O)c1cccc(Nc2ccc3cc(S(=O)(=O)N4CCC(C)CC4)ccc3n2)c1,,inactive
C=CCn1c2ccccc2c2nnc(SC(CC)C(=O)Nc3nc(C)c(C(=O)OCC)s3)nc21 (configuration not stated),6.8% [at 102 µM],
COc1ccccc1CNC(=O)CSc1nc(=O)n(Cc2ccncc2)c2c1CCC2,3.71% [at 102 µM],
